Measured values taken from PubChem BioAssay (Tox21).
“And” between values parts separate entries of the source, which are not always exact repeats. Identical values can stand only once. Results filed as inconclusive are left out. Where a call stands in place of a potency, no number is given. A structure can be active in one record and inactive in another. The source made the active and inactive calls. Unless noted, calls come from the whole dose curve; as a rule, active = well fitted curve in the direction sought with a large enough effect in the repeat runs; inconclusive = weak or mixed curves; inactive = no such curve, though single readings can be large; an effect the other way counts as inactive or inconclusive.

Key:
[1] = qHTS assay to identify small molecule antagonists of the glucocorticoid receptor (GR) signaling pathway - cell viability counter screen (AID 720693); note: nearly all actives have a fitted effect of over 55% in size; note: potency is the fitted concentration of half-maximal effect
[2] = qHTS assay to identify small molecule antagonists of the androgen receptor (AR) signaling pathway - cell viability counter screen (AID 743033; note: nearly all actives have a fitted effect of over 45% in size; note: potency is the fitted concentration of half-maximal effect)
[3] = molecular target: Androgen receptor (Homo sapiens) (UniProt P10275); experiment: qHTS assay to identify small molecule antagonists of the androgen receptor (AR) signaling pathway (AID 743035; active = well fitted inhibition curve with a large enough effect in the signal ratio in the repeat runs, not every such curve was filed as active; the % refers to the signal ratio)
Chain of Androgen receptor (Homo sapiens) (P10275 whole entry, looked up): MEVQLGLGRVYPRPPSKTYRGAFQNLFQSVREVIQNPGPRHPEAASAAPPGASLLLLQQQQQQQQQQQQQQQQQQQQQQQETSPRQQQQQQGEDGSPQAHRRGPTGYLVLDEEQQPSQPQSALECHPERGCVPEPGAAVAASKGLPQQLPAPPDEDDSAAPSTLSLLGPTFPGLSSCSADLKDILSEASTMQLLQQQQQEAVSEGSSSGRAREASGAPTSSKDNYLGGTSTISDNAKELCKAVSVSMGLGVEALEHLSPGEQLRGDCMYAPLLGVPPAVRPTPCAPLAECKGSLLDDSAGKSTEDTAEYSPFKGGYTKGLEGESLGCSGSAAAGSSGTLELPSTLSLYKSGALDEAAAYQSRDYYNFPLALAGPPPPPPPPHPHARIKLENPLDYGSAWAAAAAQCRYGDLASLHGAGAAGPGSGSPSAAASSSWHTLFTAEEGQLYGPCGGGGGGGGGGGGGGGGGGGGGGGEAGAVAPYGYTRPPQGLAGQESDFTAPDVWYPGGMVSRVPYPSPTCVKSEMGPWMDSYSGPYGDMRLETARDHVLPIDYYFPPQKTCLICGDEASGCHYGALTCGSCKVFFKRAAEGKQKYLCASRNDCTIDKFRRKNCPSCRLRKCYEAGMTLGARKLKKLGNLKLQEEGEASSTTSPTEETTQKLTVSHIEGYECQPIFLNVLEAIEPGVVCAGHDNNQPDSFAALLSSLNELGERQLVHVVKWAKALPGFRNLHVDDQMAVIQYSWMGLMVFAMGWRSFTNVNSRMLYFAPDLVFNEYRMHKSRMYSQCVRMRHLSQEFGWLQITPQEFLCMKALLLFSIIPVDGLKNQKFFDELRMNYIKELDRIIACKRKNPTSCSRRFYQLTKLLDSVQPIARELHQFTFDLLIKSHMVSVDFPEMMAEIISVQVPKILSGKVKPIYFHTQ
Method in brief: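 Antagonism is scored as loss of R1881-driven beta-lactamase reporter expression in HEK293 cells carrying the reporter under a UAS element, after 16 h co-treatment at 37C and a 2 h room-temperature FRET substrate read.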

[4] = molecular target: Androgen receptor (Homo sapiens) (UniProt P10275); experiment: qHTS assay to identify small molecule agonists of the androgen receptor (AR) signaling pathway (AID 743036; active = well fitted activation curve with a large enough effect in the signal ratio in the repeat runs, with a control signal flat, not every such curve was filed as active; the % refers to the signal ratio)
Method in brief: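 HEK293 cells stably carrying a UAS-driven beta-lactamase reporter (GeneBLAzer AR-UAS-bla-GripTite) were plated at 2,000 cells/well, rested 4 h at 37C, then exposed to compounds in DMSO for 16 h. LiveBLAzer B/G FRET substrate was added for 2 h at room temperature; fluorescence read.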

[5] = qHTS assay to identify small molecule antagonists of the androgen receptor (AR) signaling pathway using the MDA cell line - cell viability counter screen (AID 743041; note: nearly all actives have a fitted effect of over 45% in size; note: potency is the fitted concentration of half-maximal effect)
Method in brief: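 MDA-kb2 AR-luc cells (MMTV-luciferase, AR/GR responsive) treated with compounds plus R1881 agonist for 16 h at 37C. CellTiter-Fluor added at 15.5 h; fluorescence read after 30 min in the same wells.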

[6] = qHTS assay to identify small molecule antagonists of the thyroid receptor (TR) signaling pathway - cell viability counter screen (AID 743064); note: nearly all actives have a fitted effect of over 50% in size; note: potency is the fitted concentration of half-maximal effect
Method in brief: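 GH3.TRE-Luc rat pituitary cells carrying a TRE-luciferase reporter were treated with compound plus 1 nM T3 (final) for 23.5 h at 37 °C. Viability was then read in the same wells by CellTiter-Fluor fluorescence after a further 30 min.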

[7] = qHTS assay to identify small molecule antagonists of the thyroid receptor (TR) signaling pathway (AID 743065); note: nearly all actives have a fitted effect of over 55% in size; note: potency is the fitted concentration of half-maximal effect
Method in brief: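 GH3.TRE-Luc rat pituitary cells (two TREs driving luciferase) were dosed with compound, then stimulated with 1 nM T3 (final) for 23.5 h at 37 C. ONE-Glo luminescence was the read-out, with CellTiter-Fluor fluorescence as the cytotoxicity counter-screen.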

[8] = system: thyroid hormone receptor (rat, GH3 cells); experiment: qHTS assay to identify small molecule agonists of the thyroid receptor (TR) signaling pathway (AID 743066; calls by dose curve)
[9] = molecular target: Estrogen receptor (Homo sapiens) (UniProt P03372); experiment: qHTS assay to identify small molecule antagonists of the estrogen receptor alpha (ER-alpha) signaling pathway (AID 743069; active = well fitted curve in the direction sought with a large enough effect in the signal ratio in the repeat runs, not every such curve was filed as active; the % refers to the signal ratio)
Chain of Estrogen receptor (Homo sapiens) (P03372 whole entry, looked up): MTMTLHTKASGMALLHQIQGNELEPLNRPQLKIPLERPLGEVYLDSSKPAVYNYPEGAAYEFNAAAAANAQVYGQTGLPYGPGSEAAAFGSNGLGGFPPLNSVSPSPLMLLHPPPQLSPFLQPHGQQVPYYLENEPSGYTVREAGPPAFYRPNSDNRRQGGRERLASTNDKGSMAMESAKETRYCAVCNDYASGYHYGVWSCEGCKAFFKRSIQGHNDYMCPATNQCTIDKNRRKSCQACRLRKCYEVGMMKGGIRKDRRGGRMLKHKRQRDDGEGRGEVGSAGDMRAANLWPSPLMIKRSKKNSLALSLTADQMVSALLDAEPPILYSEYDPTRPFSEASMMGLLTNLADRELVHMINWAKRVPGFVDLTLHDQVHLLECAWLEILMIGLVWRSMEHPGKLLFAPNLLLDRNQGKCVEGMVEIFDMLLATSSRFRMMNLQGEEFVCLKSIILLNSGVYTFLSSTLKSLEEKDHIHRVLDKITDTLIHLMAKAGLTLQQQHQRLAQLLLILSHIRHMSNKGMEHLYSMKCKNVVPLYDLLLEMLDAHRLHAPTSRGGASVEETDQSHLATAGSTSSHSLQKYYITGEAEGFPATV
Method in brief: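 HEK293 ER-alpha-UAS-bla GripTite cells, held overnight in 2% charcoal-stripped FBS, 5,000 cells/well, preincubated 4 h, then compound plus 17beta-estradiol for 18 h at 37C. Beta-lactamase read by LiveBLAzer B/G FRET substrate, 2 h at room temperature.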

[10] = qHTS assay to identify small molecule antagonists of the estrogen receptor alpha (ER-alpha) signaling pathway - cell viability counter screen (AID 743074; calls by dose curve;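 note: HEK293 cells carrying ER-alpha-UAS-bla reporter stimulated with 17beta-estradiol; nearly all actives have a fitted effect of over 45% in size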; note: potency is the fitted concentration of half-maximal effect)
[11] = molecular target: Estrogen receptor (Homo sapiens) (UniProt P03372); experiment: qHTS assay to identify small molecule agonists of the estrogen receptor alpha (ER-alpha) signaling pathway (AID 743075; calls by dose curve)
[12] = molecular target: Estrogen receptor (Homo sapiens) (UniProt P03372); experiment: qHTS assay to identify small molecule agonists of the estrogen receptor alpha (ER-alpha) signaling pathway using the BG1 cell line (AID 743079); note: nearly all actives have a fitted effect of over 20% in size; note: potency is the fitted concentration of half-maximal effect
[13] = qHTS assay to identify small molecule antagonists of the estrogen receptor alpha (ER-alpha) signaling pathway using the BG1 cell line (AID 743080; calls by dose curve;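 note: BG1 cells stimulated with 17beta-estradiol alongside compound; nearly all actives have a fitted effect of over 25% in size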; note: potency is the fitted concentration of half-maximal effect); details: BG1Luc4E2 ERE-luciferase antagonist mode, luminescence; activity change, negative = inhibition: at 70.3 µM (top of the series)
Method in brief: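 After 5 days in phenol-red-free 10% charcoal-stripped FBS medium, BG1-Luc-4E2 cells were seeded, left 24 h at 37 C, co-treated with compounds and 17beta-estradiol for 21.5 h, then assayed for viability and luciferase.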

[14] = qHTS assay to identify small molecule antagonists of the estrogen receptor alpha (ER-alpha) signaling pathway using the BG1 cell line - cell viability counter screen (AID 743081);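 note: compound given together with 17beta-estradiol as the ER stimulus; nearly all actives have a fitted effect of over 45% in size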; note: potency is the fitted concentration of half-maximal effect
[15] = qHTS assay to identify aromatase inhibitors - cell viability counter screen (AID 743084);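 note: cells stimulated with testosterone during compound exposure; nearly all actives have a fitted effect of over 55% in size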; note: potency is the fitted concentration of half-maximal effect
[16] = qHTS assay for identifying genotoxic compounds that show differential cytotoxicity against isogenic chicken DT40 cell lines with known DNA damage response pathways - Rev3 mutant cell line (AID 743014); note: nearly all actives have a fitted effect of over 55% in size; note: potency is the fitted concentration of half-maximal effect
[17] = qHTS assay for identifying genotoxic compounds that show differential cytotoxicity against isogenic chicken DT40 cell lines with known DNA damage response pathways - Rad54/Ku70 mutant cell line (AID 743015); note: nearly all actives have a fitted effect of over 60% in size; note: potency is the fitted concentration of half-maximal effect
[18] = molecular target: Androgen receptor (Homo sapiens) (UniProt P10275); experiment: qHTS assay to identify small molecule antagonists of the androgen receptor (AR) signaling pathway using the MDA cell line (AID 743042; note: nearly all actives have a fitted effect of over 55% in size)
Method in brief: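 MDA-kb2 breast carcinoma cells carrying MMTV-luciferase (AR/GR responsive) were co-treated with compounds and the agonist R1881 for 16 h at 37C. Inhibition read as ONE-Glo luminescence; CellTiter-Fluor fluorescence measured in parallel for cytotoxicity.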

Aromatase (Homo sapiens) = Aromatase (Homo sapiens) (UniProt P11511); experiment: qHTS assay to identify aromatase inhibitors (AID 743083); note: nearly all actives have a fitted effect of over 55% in size; note: potency is the fitted concentration of half-maximal effect
Chain of Aromatase (Homo sapiens) (P11511 whole entry, looked up): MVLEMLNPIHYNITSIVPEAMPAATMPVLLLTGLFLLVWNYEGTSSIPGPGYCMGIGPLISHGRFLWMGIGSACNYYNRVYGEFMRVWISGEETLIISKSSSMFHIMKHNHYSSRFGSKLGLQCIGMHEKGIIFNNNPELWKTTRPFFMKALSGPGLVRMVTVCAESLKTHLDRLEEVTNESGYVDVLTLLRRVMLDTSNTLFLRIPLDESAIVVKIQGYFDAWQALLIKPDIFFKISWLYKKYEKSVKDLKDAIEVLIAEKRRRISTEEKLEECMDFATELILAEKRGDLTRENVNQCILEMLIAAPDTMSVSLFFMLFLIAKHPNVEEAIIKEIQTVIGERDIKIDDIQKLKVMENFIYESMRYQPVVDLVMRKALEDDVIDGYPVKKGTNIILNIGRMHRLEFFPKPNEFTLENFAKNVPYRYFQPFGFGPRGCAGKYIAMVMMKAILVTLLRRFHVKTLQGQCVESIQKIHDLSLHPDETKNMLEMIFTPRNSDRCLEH

| SMILES | Potency [1] | Potency [2] | Potency [3] | outcome [4] | Potency [5] | Potency [6] | Potency [7] | Potency [8] | Potency [9] | Potency [10] | Potency [11] | Potency [12] | Potency [13] | Potency [14] | Potency [15] | Potency [16] | Potency [17] | Potency [18] | Potency (Aromatase (Homo sapiens)) |
| --- | --- | --- | --- | --- | --- | --- | --- | --- | --- | --- | --- | --- | --- | --- | --- | --- | --- | --- | --- |
| CN(C)CCOC(c1ccccc1)c1ccccc1 | inactive | inactive | inactive | inactive | inactive | 26.6 µM (active) and 19.4 µM (active) | 26.6 µM (active) and 48.6 µM (active) | inactive | inactive | inactive and 9.52 µM (active) | inactive | inactive | inactive | inactive | inactive |  |  |  |  |
| CC(C)c1c(C(=O)Nc2ccccc2)c(-c2ccccc2)c(-c2ccc(F)cc2)n1CC[C@@H](O)C[C@@H](O)CC(=O)O | inactive | inactive |  |  | inactive | inactive and 57.1 µM (active) |  | inactive |  | inactive |  |  |  | inactive | inactive |  |  |  |  |
| O=C(Nc1ncc([N+](=O)[O-])s1)c1cccs1 | 9.52 µM (active) |  |  |  |  |  | 21.1 µM (active) | inactive | inactive |  | inactive |  |  |  |  | 29.8 µM (active) | 26.6 µM (active) | inactive | inactive |
| Cc1cc(=O)oc2cc(O)ccc12 | inactive | inactive |  |  | inactive |  |  | inactive | inactive | inactive | inactive | inactive | inactive | inactive | inactive | inactive | inactive |  | inactive |
| CCc1nc(N)nc(N)c1-c1ccc(Cl)cc1 | inactive |  |  |  | inactive | 62.1 µM (active) | 10.6 µM (active) and 6.21 µM (active) and 9.69 µM (active) | inactive | inactive | 7.02 µM (active) | inactive |  | 23.7 µM (active) | inactive | inactive | 668 nM (active) and 196 nM (active) and 109 nM (active) | 1.5 µM (active) and 392 nM (active) and 217 nM (active) |  | inactive and 55.3 µM (active) |
| COc1ccc(CN(CCN(C)C)c2ccccn2)cc1 | inactive | inactive |  |  | inactive |  |  | inactive |  | inactive |  |  |  | inactive | inactive | inactive | inactive |  |  |
| CN1CCc2cccc3c2[C@H]1Cc1ccc(O)c(O)c1-3 | inactive | 55.5 µM (active) |  |  | inactive | 29.8 µM (active) and 49.1 µM (active) and 22.8 µM (active) |  |  | inactive | inactive | inactive |  |  | 69.3 µM (active) | 29.8 µM (active) and 24.6 µM (active) and 20.4 µM (active) | 11.9 µM (active) and 6.93 µM (active) and 9.09 µM (active) | 16.8 µM (active) and 12.3 µM (active) and 8.1 µM (active) |  | 21.9 µM (active) and 11.4 µM (active) |
| COc1ccc2cc(S(=O)(=O)N[C@H](CC(=O)N[C@H](Cc3ccc(CN4[C@H](C)CCC[C@@H]4C)cc3)C(=O)N(C)C(C)C)c3ccc4c(c3)OCO4)ccc2c1 |  | 20.7 µM (active) |  |  |  | 2.58 µM (active) | 3.65 µM (active) |  | inactive | 52 µM (active) |  |  |  | 9.17 µM (active) | 46 µM (active) | 9.17 µM (active) | 5.16 µM (active) |  | 46 µM (active) |
| C1=CC2C3C=CC(C3)C2C1 (configuration not stated) | inactive | inactive |  |  | inactive |  | inactive | inactive |  |  |  |  |  | inactive | inactive | 47.7 µM (active) |  |  |  |
| O=C(O)c1ccccc1 | inactive | inactive |  |  | inactive | inactive |  |  | inactive | inactive | inactive | 5.1 µM (active) and inactive | inactive | inactive | inactive | inactive | inactive |  | inactive |
| CC(O)(P(=O)(O)O)P(=O)(O)O | inactive | inactive |  |  | inactive | inactive |  | inactive |  | inactive |  |  |  | inactive | inactive | inactive | inactive |  | inactive |
| C=CCc1ccc(O)c(OC)c1 | inactive | inactive |  |  | inactive | inactive |  |  | inactive | inactive | inactive | inactive | inactive | inactive | inactive | inactive | inactive |  | inactive |
| O=CC(=O)c1ccccc1 | inactive | inactive |  |  | inactive | inactive |  |  | inactive | inactive | inactive | inactive | inactive | inactive | inactive |  | inactive |  | inactive |
| O=c1[nH]cc(F)c(=O)[nH]1 | inactive | inactive |  |  | inactive | 20.1 µM (active) |  |  | inactive | inactive | inactive | inactive | inactive | inactive | inactive | 50.4 µM (active) and 27.9 µM (active) | 21.1 µM (active) and 40 µM (active) and 17.6 µM (active) |  | inactive |
| CCCCC(CC)C(=O)O (configuration not stated) | inactive | inactive |  |  | inactive | inactive | inactive | inactive |  | inactive |  |  |  | inactive | inactive |  |  |  | inactive |
| Nc1ccc(O)c([N+](=O)[O-])c1 |  | inactive |  |  |  | 45.7 µM (active) | inactive | inactive |  |  | inactive | inactive | inactive | 34 µM (active) |  |  | 65.6 µM (active) |  | inactive |
| CN(C)CCOC(C)(c1ccccc1)c1ccccn1 (configuration not stated) | inactive | inactive |  |  | inactive |  |  |  |  | inactive |  |  |  | inactive | inactive | inactive | inactive |  | inactive |
| CN1[C@@H]2CC(OC(=O)[C@H](CO)c3ccccc3)C[C@H]1[C@@H]1O[C@@H]12 (some centres not stated) | inactive | inactive |  |  | inactive | inactive |  | inactive | inactive | inactive | inactive | inactive and 23.7 µM (active) and 48.6 µM (active) | inactive | inactive | inactive |  |  |  |  |
| CCN(Cc1c(F)cccc1Cl)c1c([N+](=O)[O-])cc(C(F)(F)F)cc1[N+](=O)[O-] |  |  |  |  | inactive | inactive |  | inactive |  | inactive | inactive | 21.7 µM (active) | inactive | inactive | inactive | 27.3 µM (active) | 24.3 µM (active) |  | 27.3 µM (active) |
| O=C1OC2(c3ccccc31)c1cc(Br)c(O)c(Br)c1Oc1c2cc(Br)c(O)c1Br | inactive | inactive |  |  | 11.9 µM (active) and 7.81 µM (active) and 17.7 µM (active) | 6.68 µM (active) and 5.53 µM (active) and 7.91 µM (active) | inactive | inactive |  | inactive | inactive | inactive | inactive | 11.9 µM (active) and 3.91 µM (active) and 8.88 µM (active) | 9.44 µM (active) and 2.2 µM (active) and 4.45 µM (active) |  | inactive |  | inactive |
